Compound activity (PubChem BioAssay)
This is a sample that favours compounds with a hit; in the whole collection about 2.1% have one here.
NSD2 HMT inh: NSD2 (human) methyltransferase inhibition; NSD2 peptide methylation, AlphaScreen, 120 min; inhibition, % at 12.5 µM; hit rate 0.54% among 310,000; in the data active = inhibition above about 50%
SIRT5 block: blocks human SIRT5 desuccinylation of peptide; Q9NXA8; Purified SirT5, succinyl-peptide AMC, trypsin-coupled fluorescence; inhibition, % at 15 µM; hit rate 1.1% among 330,000; in the data active = inhibition above about 15%
CASP6 VEID inh: blocks human caspase-6 cleavage activity. AID 686996. hit rate 0.53% among 350,000. inhibition, % at 12.5 µM. purified caspase-6, Z-VEID-R110 cleavage fluorescence. P55212;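 active = mean inhibition across replicates at least about 35%, with every replicate also reaching that limit, limit read from the data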;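 also: 0% = median of neutral control wells and 100% = no fluorescence left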
PfHsp90 yeast 2: inhibits growth of yeast expressing Plasmodium falciparum Hsp90. inhibition, % at 9.4 µM. hit rate 0.32% among 310,000. AID 504621. S. cerevisiae expressing PfHsp90, BacTiter-Glo ATP, 48 h; yeast lacking PDR1 and PDR3 efflux regulators;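 active = every replicate shows inhibition above about 80%, whatever the replicate mean, limit read from the data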;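 also: 0% = DMSO neutral controls and 100% = 20 µM radicicol positive controls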
ARNT-TACC3 inh: disrupts binding between human ARNT and TACC3 | AlphaScreen His-ARNT PAS-B/GST-TACC3 binding, luminescence; TACC3 fragment carries E629A point mutation | inhibition, % at 9.99 µM | hit rate 0.66% among 390,000 | AID 623870;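 active = mean inhibition of replicates at least 50% and at least half of replicates each reaching 50%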;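 also: 0% = complete ARNT plus TACC3 wells and 100% = ARNT alone without TACC3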
Numbers without * were called inactive; ! = a repeat was not active.

`CC1(C)CC(=O)c2c(Cc3ccccc3)n[nH]c2C1` gave NSD2 HMT inh 1.9, PfHsp90 yeast 2 -26.4 and ARNT-TACC3 inh 3.2.
Screening Cc1ccc2nc(SCC(=O)Nc3cc(C)on3)c(C)cc2c1 returned NSD2 HMT inh 0.1, SIRT5 block 3.7, CASP6 VEID inh 2.6, PfHsp90 yeast 2 -23.7 and ARNT-TACC3 inh -3.9.
CC(Cc1c[nH]c2ccccc12)C(=O)O (centres undefined) was read as SIRT5 block 5.8, CASP6 VEID inh 37.9*, PfHsp90 yeast 2 -13.1 and ARNT-TACC3 inh -18.0.
CC(=O)Nc1ccc2c(c1)C(=O)N(C)[C@H]1CC[C@@H](CC(=O)NCc3ccccc3Cl)O[C@H]1CO2 was read as SIRT5 block 6.1, CASP6 VEID inh -0.6 and ARNT-TACC3 inh 21.9.
O=C(OCn1ncc(Br)c(Br)c1=O)c1ccccc1Cl was read as SIRT5 block 6.4, CASP6 VEID inh 3.6 and PfHsp90 yeast 2 90.5*.
C[C@@H]1CN([C@@H](C)CO)C(=O)c2cc(C#CC3CCCCC3)cnc2O[C@@H]1CN(C)C(=O)Cc1ccccn1 was read as SIRT5 block 10.6, CASP6 VEID inh 0.0 and ARNT-TACC3 inh 3.1.
For OC(CSc1nc2ccccc2s1)CC(O)c1ccccc1 (centres undefined) the results were SIRT5 block -1.7, CASP6 VEID inh 0.4 and ARNT-TACC3 inh -7.3.
`O=C(CSc1nnc(-c2cccs2)o1)c1cccs1` gave NSD2 HMT inh 0.2, SIRT5 block -8.9, CASP6 VEID inh 3.2, PfHsp90 yeast 2 -18.3 and ARNT-TACC3 inh 3.2.
`Cc1cc([N+](=O)[O-])nn1CC(=O)N/N=C/c1ccc(O)cc1O` gave NSD2 HMT inh -17.9, SIRT5 block 1.3, CASP6 VEID inh 9.6, PfHsp90 yeast 2 -4.8 and ARNT-TACC3 inh 70.7*.
For CCC/C(O)=C1\C(=O)CC(c2ccccc2)CC1=NCCc1c(C)[nH]c2ccccc12 (centres undefined) the results were SIRT5 block -1.0, CASP6 VEID inh -1.9, PfHsp90 yeast 2 -20.5 and ARNT-TACC3 inh -8.3.
Screening CC(C)(C)CC(C)(C)SSc1n[nH]c(=S)s1 returned NSD2 HMT inh -3.0, SIRT5 block 0.5, CASP6 VEID inh 37.5* and ARNT-TACC3 inh -5.2.
COc1ccc(/C=N/Nc2nnc(Cc3ccc(OC)c(OC)c3)c(=O)[nH]2)cc1OC was read as NSD2 HMT inh -2.1, SIRT5 block 2.9, CASP6 VEID inh 2.0, PfHsp90 yeast 2 14.7 and ARNT-TACC3 inh 1.9.
For CCOc1cc(/C=C2\SC(=S)N(N3CCOCC3)C2=O)ccc1O the results were NSD2 HMT inh -1.3, SIRT5 block -3.7, CASP6 VEID inh 3.5, PfHsp90 yeast 2 -14.8 and ARNT-TACC3 inh -3.3.
`C[C@@H]1CCCCO[C@@H](CN(C)Cc2ccc(C(F)(F)F)cc2)[C@@H](C)CN([C@@H](C)CO)C(=O)c2cc(NS(=O)(=O)c3ccc(Cl)cc3)ccc2O1` gave SIRT5 block 16.1*, CASP6 VEID inh -0.5 and ARNT-TACC3 inh 15.3.
`Cc1ccc(-n2nc(-c3ccco3)cc2C(=O)O)cc1` gave NSD2 HMT inh 11.0, SIRT5 block 2.9, CASP6 VEID inh 55.4*, PfHsp90 yeast 2 22.1 and ARNT-TACC3 inh -2.2.
Screening CN=c1scc(-c2ccccc2F)n1/N=C/c1ccc(O)c(O)c1O returned NSD2 HMT inh 11.2, SIRT5 block 3.9, CASP6 VEID inh 21.2, PfHsp90 yeast 2 16.1 and ARNT-TACC3 inh 52.8*.
Cc1cc(C)cc(Nc2cc(C)nc3nc(C)nn23)c1 was read as SIRT5 block 15.8*, CASP6 VEID inh -0.6 and PfHsp90 yeast 2 25.4.
`CN(c1ccccc1)S(=O)(=O)c1ccc(C(=O)Nc2nnc(C3CC3)o2)cc1` gave NSD2 HMT inh -2.2, SIRT5 block -0.4, CASP6 VEID inh -0.4, PfHsp90 yeast 2 -2.7 and ARNT-TACC3 inh -0.6.
CN(C)c1ccc(C=c2c3ccccc3n3c2cc(-c2ccccc2)[n+]3C)cc1 was read as NSD2 HMT inh 4.0, CASP6 VEID inh 18.6, PfHsp90 yeast 2 104.7* and ARNT-TACC3 inh 28.3.
`O=C(Nc1ccc(C(F)(F)F)cc1)N[C@@H]1C=C[C@@H](CC(=O)N2CCCCC2)O[C@H]1CO` gave SIRT5 block 0.2, CASP6 VEID inh -0.6 and ARNT-TACC3 inh 46.3*.
Screening O=C(CCN1C(=O)/C(=C\c2cccs2)SC1=S)NC1=NCCS1 returned NSD2 HMT inh -3.3, SIRT5 block -0.1, CASP6 VEID inh 2.3, PfHsp90 yeast 2 -19.0 and ARNT-TACC3 inh -0.4.
Cc1ccc(C(=O)n2nc(-n3cccc3)c3c(C)cc(C)nc32)cc1 was read as NSD2 HMT inh 0.4, SIRT5 block 26.0*, CASP6 VEID inh -0.5, PfHsp90 yeast 2 -1.7 and ARNT-TACC3 inh -9.0.
For Cc1ccc(S(=O)(=O)N2[C@@H](c3ccc(Br)cc3)C(C(=O)O)=CC[C@H]2c2ccc(C(C)C)cc2)cc1 the results were SIRT5 block 15.3*, CASP6 VEID inh 25.6, PfHsp90 yeast 2 -19.2 and ARNT-TACC3 inh 0.2.
CC(C)NC(=O)NCC[C@H]1CC[C@H](NS(=O)(=O)c2ccccc2)[C@H](CO)O1 was read as SIRT5 block -0.3 and CASP6 VEID inh -0.6.
Screening O=C(OCC(=O)N1CCN(C(=O)c2ccco2)CC1)c1cc(-c2ccccc2)nc2ccccc12 returned NSD2 HMT inh 2.1 and PfHsp90 yeast 2 100.8*.
`O=C(Nc1nccs1)[C@H]1[C@H](CO)[C@H]2Cn3c(cccc3=O)[C@@H]1N2C(=O)C1CCC1` gave SIRT5 block 2.4, CASP6 VEID inh -0.2 and ARNT-TACC3 inh -3.2.
Screening Cc1nnc(SCc2cccc3ccccc23)n(N)c1=O returned NSD2 HMT inh -3.0, SIRT5 block 0.2, CASP6 VEID inh 2.2, PfHsp90 yeast 2 -11.1 and ARNT-TACC3 inh -4.4.
For NCCC(=O)NCCc1cnc[nH]1 the results were SIRT5 block 0.9, CASP6 VEID inh -1.9 and PfHsp90 yeast 2 -3.5.
`COc1ccc(NC(=O)Nc2ccc3c(c2)C(=O)N([C@H](C)CO)C[C@H](C)[C@H](CN(C)CC2CC2)OCCCC[C@H](C)O3)cc1` gave SIRT5 block 2.0, CASP6 VEID inh -9.1 and ARNT-TACC3 inh 2.4.
For Cc1c(Cl)cccc1NC(=O)CCCn1nc([N+](=O)[O-])cc1C the results were NSD2 HMT inh -6.8, SIRT5 block -3.7, CASP6 VEID inh 2.3, PfHsp90 yeast 2 -11.4 and ARNT-TACC3 inh -4.8.
Screening CO[C@@H]1CN(C)C(=O)c2ccc(NC(=O)C3CC3)cc2OC[C@H](C)N(Cc2ccccc2)C[C@H]1C returned SIRT5 block 8.7 and ARNT-TACC3 inh -2.2.
`Cc1sc2ncnc(N/N=C/c3cccc(O)c3)c2c1C` gave NSD2 HMT inh 0.5, PfHsp90 yeast 2 4.0 and ARNT-TACC3 inh 10.3.
